Hit rate of the full screen: of about 16,000 compounds, about 5,100 (32%) were called active. About 25% were inconclusive and are not listed. The list shows a part of the results. A number with no mark means an inactive call. The call rests on the fitted dose curve; in most records, active means well fitted curve in the direction sought with a large enough effect; inconclusive means small, poorly fitted or top-dose-only effect, or effect the other way; inactive means no such curve, though single readings can be large or run the other way. Square brackets hold non-standard residues; d marks the D form. Peptide text beside a SMILES is read from it. * marks the point of attachment. Cbz = O=C(OCc1ccccc1)*

This note sets out measurements from PubChem BioAssay AID1851 (National Center for Advancing Translational Sciences (NCATS), 2009).
On the % scale 0 is the no-effect control and ±100 the full control effect.

In this assay the target is Cytochrome P450 3A4 (Homo sapiens) (UniProt P08684). As to the kind of experiment: Cytochrome panel assay with activity outcomes. To be noted: recombinant CYP, pro-luciferin dealkylation, luminescence, p450-cyp3a4; series mostly up to 57.1 µM; activity, negative = inhibition: at the top concentration.
Sequence of Cytochrome P450 3A4 (Homo sapiens) (P08684 whole entry, looked up): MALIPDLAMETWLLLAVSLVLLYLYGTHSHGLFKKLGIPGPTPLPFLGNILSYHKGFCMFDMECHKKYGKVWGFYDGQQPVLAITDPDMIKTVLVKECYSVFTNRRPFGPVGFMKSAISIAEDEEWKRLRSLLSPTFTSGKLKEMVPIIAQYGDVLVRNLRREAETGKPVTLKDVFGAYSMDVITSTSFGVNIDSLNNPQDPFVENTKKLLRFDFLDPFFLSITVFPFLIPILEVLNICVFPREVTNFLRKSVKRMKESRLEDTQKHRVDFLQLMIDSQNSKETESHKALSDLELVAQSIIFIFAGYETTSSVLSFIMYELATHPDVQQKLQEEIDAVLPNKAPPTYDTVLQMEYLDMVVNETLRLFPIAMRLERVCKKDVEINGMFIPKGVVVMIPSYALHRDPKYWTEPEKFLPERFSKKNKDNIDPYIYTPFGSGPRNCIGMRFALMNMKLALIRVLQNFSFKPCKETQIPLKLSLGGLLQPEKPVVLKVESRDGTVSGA
Regarding `N[C@H](C(=O)O)[C@@H]1[C@@H](C(=O)O)C1(F)F`, the “activity, negative = inhibition” value was -12.3%.
On the same count and under the same terms, next, `O=C1/C(=N\O)Cc2ccccc21`: 26.9%.
Usually AC50 stands for the midpoint of the concentration-response curve, whichever way the signal moves. For the compound `Cn1cccc1C(=O)N1CCC[C@@]2(CCN(c3ccccc3)C2)C1`, the half-maximal activity concentration (AC50) was 10 µM (active).
`CN(CCc1ccccn1)c1ccc2c(c1)Cc1ccccc1-2`: the AC50 is 2.51 µM (active).
As to `FC(F)(F)c1ccccc1-c1nc(NCc2cccnc2)c2ccccc2n1`, the AC50 was 2 µM (active).
For the compound `COCCCNC(=O)C1CCC(=O)N1Cc1ccccc1Cl` (stereo unspecified), the “activity, negative = inhibition” value was -20.1% [at 11.4 µM].
`Cc1cc(Cc2cc(Cc3cc(C)cc(C(C)(C)C)c3O)c(C)cc2C)c(O)c(C(C)(C)C)c1`: the “activity, negative = inhibition” value was -23.1% [at 11.4 µM].
Consider `CCn1c(SCC(=O)Nc2sc3c(c2C(N)=O)CCC(C)C3)nnc1-c1ccco1` (stereo unspecified), for which the AC50 was 7.08 µM (active).
Consider `Cn1c(=O)c2c(nc(NCCNc3nc4c(c(=O)n(C)c(=O)n4C)n3C)n2C)n(C)c1=O`, for which the activity, negative = inhibition is 8.34% [at 11.4 µM].
As to `Cn1c(=S)c2[nH]c(SCCN3C(=O)c4ccccc4C3=O)nc2n(C)c1=O`, the activity, negative = inhibition is -20.9% [at 11.4 µM].
Take `Cc1ccccc1S(=O)(=O)Oc1ccccc1C(=O)Oc1ccccc1`: the activity, negative = inhibition is -12.1% [at 2.29 µM].
Same read-out and setting: next, `c1c[nH]c(CN2CCOCC2)n1`: -23.7% [at 11.4 µM].
As for `CCC/C=C(\CCC)C(NC(=O)c1cccs1)c1ccc(C(=O)OC)cc1` (stereo unspecified), the AC50 is 1.26 µM (active).
As for `Cc1nc2cnc(Oc3cccc(Cl)c3)nc2n(C2CC2)c1=O`, the AC50 result was “inactive”.
For the compound `Cn1c(=O)c(-c2cccs2)nc2cnc(Oc3ccccc3)nc21`, the “activity, negative = inhibition” value was 7.32%.
As to `Nc1ccc(C(=O)C[C@H](N)C(=O)O)cc1O`, the activity, negative = inhibition is -6.46% [at 11.4 µM].
As for `COc1ccc(-n2c(=O)c(-c3ccc(F)cc3)nc3cnc(N4CCOCC4)nc32)cc1`, the “activity, negative = inhibition” value is -15.1%.
On to `CCNc1ncc2nc(CCc3ccccc3)c(=O)n(C3CC3)c2n1`, for which the AC50 is 15.8 µM (active).
For the compound `CCCCC(=O)N/N=C(\C)CC(=O)Nc1cc(Cl)ccc1OC`, the concentration at half-maximal activity (AC50) was 4.47 µM (active).
On to `Cn1cccc1C(=O)N1CCC2(CCCN(c3cccc(-c4ccccc4)c3)C2)CC1`, for which the AC50 was 10 µM (active).
Still for that read-out and setting: the same measure for `O=C1CC(SC(=Nc2ccccc2)Nc2ccccc2)C(=O)N1c1cccc(Cl)c1` (stereo unspecified): 11.2 µM (active).
For the compound `c1ccc([P+](CC[P+](c2ccccc2)(c2ccccc2)c2ccccc2)(c2ccccc2)c2ccccc2)cc1`, the activity, negative = inhibition was 1.54% [at 11.4 µM].
With `CNc1nc(Cl)nc(NC(C)(C)C)n1`, the “activity, negative = inhibition” value was -12%.
Same read-out and setting: the same measure for `CCCS(=O)(=O)N1CCN(CC2CC=CCC2)CC1` (stereo unspecified): -20.2%.
Still for that read-out and setting: next, `O=C(C[N+]1(c2ccccc2)CCOCC1)c1ccccc1`: -14.4% [at 11.4 µM].
As to `CCCCC(=O)Nc1cc(OCC)c(NC(=O)c2ccccc2[N+](=O)[O-])cc1OCC`, the half-maximal activity concentration (AC50) was 7.08 µM (active).
On to `O=S(=O)(N/N=C/c1ccc2c(c1)OCCO2)c1ccc(Cl)cc1`, for which the concentration at half-maximal activity (AC50) is 14.1 µM (active).
Take `O=c1c(CCc2ccccc2)nc2cncnc2n1Cc1ccccc1Cl`: the AC50 was 15.8 µM (active).
As to `COCCN1C(=O)c2ccccc2C(C(=O)Nc2ccc3c(c2)OCCO3)C1c1ccc(F)cc1` (stereo unspecified), the activity, negative = inhibition is -22.8% [at 2.29 µM].
Regarding `O=C(Nc1ccccc1)N1CC[C@@]2(CCCN(C(=O)c3ccco3)C2)C1`, the “activity, negative = inhibition” value was -27.6%.
Still for that read-out and setting: the same measure for `CS(=O)(=O)N1CCN(c2c(Cl)cccc2[N+](=O)[O-])CC1`: 15.1%.
On the same count and under the same terms, next, `COc1ccc(-n2c(C)n[nH]c2=O)cc1OC`: 2.19%.
For `CN(C)C(=O)c1ccc(-c2cncnc2NCCN2CCOCC2)cc1`, the concentration at half-maximal activity (AC50) was 15.8 µM (active).
Take `Oc1[nH]c2ccccc2c1N=Nc1ccc(C(F)(F)F)cn1`: the “activity, negative = inhibition” value was 4.51%.
As for `CC(C)[C@H](NC(=O)OCc1ccccc1)C(=O)N[C@H](C=O)Cc1ccccc1` (Cbz-Val-Phe-aldehyde), the AC50 was 6.31 µM (active).
For `N=C(N)SCCSC(=N)N`, the activity, negative = inhibition was -5.54% [at 11.4 µM].
For `CC(C)=NNc1ncnc2nc[nH]c12`, the activity, negative = inhibition is 4.57% [at 11.4 µM].
Still for that read-out and setting: the same measure for `Cn1c(=O)c2c(ncn2CCO)n(C)c1=O`: -5.85% [at 25.6 µM]; for `CC(/C=N/NC(=O)c1cccc([N+](=O)[O-])c1)=C\c1ccccc1`: -14.1%.
With `COC(=O)C/C=C\[C@@H](C)[C@@H](/C=N\O[C@@H](C)c1cn([C@H]2COC[C@H]2O)nn1)NS(=O)(=O)c1ccc(C)cc1`, the AC50 was 3.98 µM (active).
For the compound `CCNc1ccc(Br)cc(C(=O)/C=C/c2ccc3c(c2)OCO3)c1=O`, the AC50 was 17.8 µM (active).
The same measure, in the same setting: next, `Cc1cnc(CNc2ncncc2-c2c(C)noc2C)cn1`: 12.6 µM (active).
For the compound `Cc1cccc2cc(=O)[nH]c(C)c12`, the “activity, negative = inhibition” value was -18.7%.
Still for that read-out and setting: the same measure for `CSCC[C@H](C=O)NC(=O)[C@H](CC(C)C)NC(=O)[C@H](CC(C)C)NC(C)=O` (Ac-Leu-Leu-[dM]-aldehyde): -15.9%.
On to `CCCCC#Cc1ccccc1CC(=O)Nc1ccccc1`, for which the AC50 was 1 µM (active).
On the same count and under the same terms, the same measure for `CC(=O)NCCNc1ncnc2ccc(-c3ccccc3Cl)cc12`: 15.8 µM (active); for `Cc1cccc(C(=O)NCN2CCN(c3ccccc3C#N)CC2)c1`: “inactive”.
With `Cc1nc2cnc(N3CCNCC3)nc2n(Cc2ccc(F)cc2)c1=O`, the concentration at half-maximal activity (AC50) was 15.8 µM (active).
Still for that read-out and setting: the same measure for `O=C(O)/C(=C/c1c(C(=O)O)[nH]c2cc(Cl)cc(Cl)c12)c1ccccc1`: “inactive”.
As to `CCOc1ccccc1NC(=O)CSc1nnc(-c2cnccn2)n1C`, the concentration at half-maximal activity (AC50) is 8.91 µM (active).
In the case of `Cc1cc(C(=O)NNC(=S)NC(C)c2ccccc2)c2ccccc2n1` (stereo unspecified), the AC50 is 14.1 µM (active).
In the case of `CCc1ccc(NC(=O)C2CCN(S(=O)(=O)c3c(C)[nH]c(=O)[nH]c3=O)CC2)cc1`, the “activity, negative = inhibition” value is -15.2%.
The same measure, in the same setting: the same measure for `Cc1cc2c(ncn2Cc2ccccc2)c([N+](=O)[O-])c1C`: 25%; for `CCC(C)n1nnc2c(=O)oc3ccccc3c21` (stereo unspecified): -20%.
In the case of `COc1ccccc1CNc1ncnc2ccc(-c3cccnc3)cc12`, the AC50 was 2 µM (active).
For the compound `CN(C)CCNC(=O)c1cc(Br)ccc1Cl`, the “activity, negative = inhibition” value was -12.1%.
Same read-out and setting: the same measure for `CCN(CC)C[C@@H](O)CN1CCCCc2nc(C)c(C)cc21`: -14.9% [at 11.4 µM].
Turning to `COc1cc(=O)n2c(n1)SCCC2`, the activity, negative = inhibition is -0.256% [at 2.29 µM].
Still for that read-out and setting: the same measure for `NC(=O)Nc1n[nH]c(-c2ccccc2)n1`: -3.37% [at 11.4 µM]; for `Cc1cc(OCCNCCO)cc(C)c1Cl`: -20%.
`Cc1cccc(NC(=O)CSc2nc(COc3ccccc3)nc3ccccc23)c1C`: the AC50 is 3.98 µM (active).
`COCCNc1ncnc2ccc(-c3cccc(OC)c3)cc12`: the half-maximal activity concentration (AC50) is 12.6 µM (active).
Regarding `Cc1cccc(-c2noc(-c3cc4ccccc4oc3=O)n2)c1`, the AC50 was 8.91 µM (active).
Take `CCC(C)NS(=O)(=O)c1ccc(NC(=O)CCC2CCCCC2)cc1` (stereo unspecified): the activity, negative = inhibition is 14.9% [at 2.29 µM].
For the compound `CCCc1nn2c(=O)c(C(c3ccc(C)cc3)c3c(O)nc4sc(CCC)nn4c3=O)c(O)nc2s1`, the activity, negative = inhibition is -0.554% [at 2.29 µM].
Turning to `COc1ccc2c(Cl)c(C(=O)NCCCn3ccnc3)sc2c1Cl`, the half-maximal activity concentration (AC50) is 0.501 µM (active).
On to `O=C(O)CNC(=O)c1ccccc1O`, for which the activity, negative = inhibition is -5.63% [at 11.4 µM].
As to `O=C(CC(=O)c1ccncc1)c1ccccc1`, the AC50 was 3.16 µM (active).
In the case of `OCCN(CCO)c1ncnc2nc[nH]c12`, the “activity, negative = inhibition” value is -5.25% [at 11.4 µM].
The same measure, in the same setting: the same measure for `O=C(c1cc(Br)ccc1O)c1cc(Br)ccc1O`: -18.8% [at 11.4 µM].
Take `Cc1cccc(CNc2nc(-c3ccoc3)nc3ccccc23)c1`: the half-maximal activity concentration (AC50) is 6.31 µM (active).
As to `CC(=O)c1cccc(NC(=O)Cc2ccc3c(c2)CCCC3)c1`, the “activity, negative = inhibition” value is -26.1%.
Turning to `COc1ccc(N2C(=O)CSC2c2cccc(F)c2)c(OC)c1` (stereo unspecified), the half-maximal activity concentration (AC50) was 12.6 µM (active).
On the same count and under the same terms, the same measure for `Cc1ccccc1NS(=O)(=O)c1cc(C(=O)Nc2cccc(N(C)S(C)(=O)=O)c2)ccc1C`: 1 µM (active).
Still for that read-out and setting: the same measure for `COc1ccccc1NC(=O)COC(=O)c1ccc(S(=O)(=O)NCc2ccco2)cc1`: 28.2 µM (active); for `Cc1cnc(CNc2ncnc3ccc(-c4ccc5c(c4)OCO5)cc23)cn1`: 2.51 µM (active).
Take `Cc1ncc([N+](=O)[O-])n1CCO`: the activity, negative = inhibition is -4.85% [at 25.6 µM].
On to `Clc1ccc(CN2CCCN(Cc3ccc(Cl)cc3)C2c2cc3ccccc3c3ccccc23)cc1`, for which the activity, negative = inhibition is -6.95% [at 11.4 µM].
In the case of `O=S(=O)(c1ccccc1)N1CCC2(CC1)CN(Cc1ccccc1)C2`, the “activity, negative = inhibition” value is 11.6%.
For the compound `CCN1C(=O)C(CC(=O)Nc2ccc(OC)cc2)N(Cc2cccs2)C1=S` (stereo unspecified), the half-maximal activity concentration (AC50) is 3.98 µM (active).
Still for that read-out and setting: the same measure for `CC(C)CO/N=C1/C[C@@H](O)[C@@H](O)[C@@H]2[C@@H]3C(=O)N(Cc4ccc5c(c4)OCO5)C(=O)[C@H]3CC[C@H]12`: 1 µM (active); for `COc1ccc(C(=O)Nc2cc(OC)cc(OC)c2)cc1`: 14.1 µM (active).
In the case of `COc1ccccc1CNC(=O)CCCn1c(=O)c2ccccc2n(CC(=O)NC2CCCC2)c1=O`, the AC50 is 4.47 µM (active).
On the same count and under the same terms, the same measure for `N#Cc1ccc(C(c2nnnn2Cc2ccccc2)N2CCCC2)cc1` (stereo unspecified): 7.94 µM (active).
With `COc1ccc(CNc2ncncc2-c2ccccc2C)c(OC)c1`, the half-maximal activity concentration (AC50) was 0.398 µM (active).
With `C[C@H]1C=C2C=C[C@H](C)[C@H](CC[C@@H]3C[C@@H](O)CC(=O)O3)[C@H]2[C@@H](OC(=O)[C@@H](C)CCO)C1`, the AC50 was 12.6 µM (active).
The same measure, in the same setting: the same measure for `O=C(c1sc2ccccc2c1Cl)N(Cc1ccccc1)C1CCS(=O)(=O)C1` (stereo unspecified): 11.2 µM (active); for `CC(C)Cn1cnc2c(SCc3ccc(Cl)cc3Cl)nc(N)nc21`: 3.98 µM (active); for `CC(=C/c1ccccc1)/C=N/n1cnnc1`: 12.6 µM (active).
`CCOc1ccc(-c2cc(CCCC(=O)NCCc3ccc(OC)c(OC)c3OC)no2)cc1`: the AC50 was 7.08 µM (active).
As to `O=C1O[C@@H]([C@H](O)[C@H](O)[C@H](O)CO)[C@@H](O)[C@@H]1O`, the activity, negative = inhibition was -1% [at 11.4 µM].
